Test results taken from PubChem BioAssay AID651582 (Sanford-Burnham Center for Chemical Genomics, 2012).
Screen size: about 230,000 compounds; about 1,500 (0.65%) were called active. This is one part of a sample in which actives are shown more often than they occur.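 The calls were made as follows: active = pattern-corrected inhibition of lipid staining of at least 50% with the nuclear-stain viability signal not falling by more than 50%; inactive = the rest, inconclusive results apart.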

Experiment: inhibitors of triacylglycerol accumulation, primary screen, cell-based, uHTS, fluorescence, H9c2 (AID 651582);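 as to inhibition: 0% = DMSO wells and 100% = triacsin C control wells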
Settings: H9c2 cells, Nile Red lipid (TAG) fluorescence, at 12.5 µM, cells loaded with 200 µM oleic acid; DAPI nuclei signal change (viability), lower = more cytotoxic: measured here: DAPI nuclei count viability; inhibition: stronger effect = higher value

Row | Compound | DAPI nuclei signal change (viability), lower = more cytotoxic [%] | inhibition
1 | CCOC(=O)C1(C)CCCN(C(=O)c2ccc(N(C)C)cc2)C1 (stereo not given) | 5.71 | -6.89% (inactive)
2 | Cc1ccc(/C=N/NC(=O)CN2CCN(Cc3ccccc3)CC2)s1 | 1.3 | 2.92% (inactive)
3 | CN(C)CC(O)COc1ccc(C(C)(C)c2ccc(OCC(O)CN(C)C)cc2)cc1 (stereo not given) | 20 | 50.5% (active)
4 | Nc1nnc(SCC(=O)Nc2ccc3nc(SCC(=O)Nc4ccccc4)sc3c2)s1 | -9.1 | -21.4% (inactive)
5 | O=C(OC12CC3CC(CC(C3)C1)C2)c1ccc(NCc2cc(O)ccc2O)cc1 | -61.6 | 111% (inactive)
6 | CN(O)C(=S)c1ccccc1 | -65.1 | 90.7% (inactive)
7 | COc1cccc(-n2c(=S)sc3c(=O)n(-c4ccccc4OC)c(SCC4OCCO4)nc32)c1 | -13.5 | 20.8% (inactive)
8 | COc1cc(Cn2c3ccc(NC(=O)CC(C)c4ccccc4)cc3c(=O)n2C)ccc1F (stereo not given) | 6.84 | 4.12% (inactive)
9 | Cc1cs/c(=N\N=C\c2ccc(O)cc2)n1Cc1ccco1 | -3.51 | -2.08% (inactive)
10 | NC(=O)c1ccccc1N(Cc1ccccc1)S(=O)(=O)c1ccccc1 | -8.47 | 2.63% (inactive)
11 | CC(C)(C)OC(=O)C[C@@H]1C/C=C\C[C@@H](CC(=O)NCCO)C(=O)N[C@H](Cc2c[nH]c3ccccc23)COC1=O | 3.2 | -15.4% (inactive)
12 | COc1ccccc1-c1nn(Cc2ccccc2)cc1C(=O)N1CCN(c2ncccn2)CC1 | -19.5 | 12.4% (inactive)
13 | Cc1cccc(-c2cnc(C(O)c3ccc4ccccc4c3)[nH]2)c1 (stereo not given) | 0.713 | -12.6% (inactive)
14 | Cc1ccccc1OCC(=O)Nc1ccc(N2CCN(C(=O)C(C)C)CC2)c(Cl)c1 | -3.43 | 53.8% (active)
15 | CC(C)OC(=O)c1ccc(NCc2cc(O)ccc2O)cc1Cl | -60.3 | 108% (inactive)
16 | COc1ccccc1C1C2=C(COC2=O)Nc2cc3c(cc21)OCO3 (stereo not given) | -19.2 | 58.6% (active)
17 | C=CCC[C@@H](Cc1ccc(F)cc1)C(=O)OC[C@H](Cc1c[nH]c2ccccc12)NC(=O)[C@@H](CC=C)CC(=O)N(CCO)Cc1ccccc1 | -6.98 | 68% (active)
18 | C=CCn1c(SCC(=O)NCC2CCCO2)nc2sc(C)c(C)c2c1=O (stereo not given) | 4.45 | -8.48% (inactive)
19 | Cc1cccc(NC(=O)c2ccc([N+](=O)[O-])o2)c1 | -57.9 | 80.8% (inactive)
20 | O=C(Nc1cc2c3c(c1)C1CCCC1CN3CC1CCCC21)c1ccc([N+](=O)[O-])cc1 (stereo not given) | -11.5 | 53.3% (active)
21 | CN(Cc1ccc(CNC[C@H]2O[C@@H](n3cnc4c(N)ncnc43)[C@H](O)[C@@H]2O)o1)S(C)(=O)=O | 2.25 | 3.67% (inactive)
22 | CN1CCC(N(C)S(=O)(=O)c2ccc(NC(=O)c3cccc(C#N)c3)cc2)CC1 | -3.7 | 15.9% (inactive)
23 | COc1ccc(C(=O)OCC(=O)Nc2cc(C)on2)cc1F | -5.17 | 7.73% (inactive)
24 | c1ccc(Cn2nnc3c(NCC4CC4)ncnc32)cc1 | -8.3 | 23.9% (inactive)
25 | O=C(Nc1ccc(-c2csc(Nc3cccc(C(F)(F)F)c3)n2)cc1)c1cccc(C(F)(F)F)c1 | -19.5 | 51.9% (active)
26 | Cc1ccc2nc(C)cc(N/N=C/c3ccc(F)cc3)c2c1 | 4.22 | 4.13% (inactive)
27 | CC1(C(=O)NCc2ccco2)Cc2c(-c3ccc4c(c3)OCO4)ccnc2O1 (stereo not given) | -35.6 | 52.2% (active)

Row | Compound | DAPI nuclei signal change (viability), lower = more cytotoxic [%] | inhibition
28 | CC1(C)CC(=O)C=C(c2ccccc2CO)C1=O | -1.17 | -16.1% (inactive)
29 | CCOC(=O)/C=c1\s/c(=C\c2ccccc2OC)c(=O)n1CC(=O)N1CCOCC1 | -2.84 | 8.35% (inactive)
30 | CCCn1nnc2sc3c(c2c1=O)CCC(C)C3 (stereo not given) | 3.37 | 0.861% (inactive)
31 | O=C(C1Cc2ccccc2CN1C(=O)c1ccco1)N1CCN(c2ccccc2)CC1 (stereo not given) | 0.303 | 25.4% (inactive)
32 | COc1ccc(C(=O)N(C)Cc2ccc(OC)c(OC)c2OC)cc1S(=O)(=O)N1CCOCC1 | -5.3 | 8.22% (inactive)
33 | Brc1ccc(CN2CC[C@H]3C=CCc4cccc(c43)C2)cc1 | 12.5 | -54.7% (inactive)
34 | N#Cc1ccc(Oc2ccc(C(F)(F)F)cc2NC(=O)c2ccc(F)cc2)cc1 | 4.06 | -7.23% (inactive)
35 | O=C(Nc1nc2ccc([N+](=O)[O-])cc2s1)c1ccncc1 | 12.5 | -10.5% (inactive)
36 | COc1ccc(/C=C2/CCCc3ccccc3C2=O)cc1 | -45.7 | 59.8% (active)
37 | CC1C(=O)N(Cc2cn(CC3CCCCC3)nn2)CCS(=O)(=O)N1Cc1ccc(-c2cccc(N(C)C)c2)cc1 (stereo not given) | -0.553 | -17.1% (inactive)
38 | COc1cc(NC(=O)c2cc(-c3ccc(F)cc3OC(C)C)n[nH]2)cc(OC)c1OC | -6.58 | 5.57% (inactive)
39 | CCN(CC)CCC(c1ccc2c(c1)OCO2)c1c(OC)cc(OC)c2c(-c3ccccc3)cc(=O)oc12 (stereo not given) | -32.4 | 57.5% (active)
40 | O=C1/C(=C/c2cccs2)CCc2ccccc21 | 3.51 | -10.1% (inactive)
41 | CC(=O)NC12CC3CC(C1)CC(C(=O)N1CCN(C(=O)c4ccco4)CC1)(C3)C2 | 0.13 | -4.34% (inactive)
42 | COc1cc(C(=O)OCC(=O)NC23CC4CC(CC(C4)C2)C3)cc(OC)c1OC | -0.331 | -18.4% (inactive)
43 | COc1cc(C(O)c2nc(-c3cnn(C)c3)cs2)ccc1F (stereo not given) | -5.42 | -0.779% (inactive)
44 | CC1(c2ccccc2)CC(C)(C)N(C(=O)c2cc([N+](=O)[O-])cc([N+](=O)[O-])c2)c2ccccc21 (stereo not given) | -2.38 | 54.1% (active)
45 | Cc1c(NS(=O)(=O)c2cccc(C(=O)Nc3ccc(SC(F)F)cc3)c2)c(=O)n(-c2ccccc2)n1C | -2.02 | -3.28% (inactive)
46 | Cn1nccc1NC(=O)Nc1ccc(OC(F)(F)F)cc1 | 0.761 | -19.5% (inactive)
47 | CCNC(=O)C1(C)CCCN(C(=O)c2c(C)noc2C)C1 (stereo not given) | 4.88 | -5.1% (inactive)
48 | O=C(Cc1ccccc1)N1CCN(S(=O)(=O)c2ccc([N+](=O)[O-])cc2)CC1 | -3.05 | -0.872% (inactive)
49 | CCCCc1ccc(S(=O)(=O)NC(=O)C2(C)CCN2C(=O)c2c(C)noc2C)cc1 (stereo not given) | 2.79 | 0.354% (inactive)
50 | CCCn1c(N)c(C(=O)CSc2nnc3n2CCCCC3)c(=O)[nH]c1=O | 5.45 | -8.3% (inactive)
51 | CN(C)C(=S)N=c1ssc(=S)n1Cc1ccco1 | -24 | 51% (active)
52 | CN(C(=O)c1cccc(NC(=O)Cc2ccc(NC(=O)C3CCN(C(=O)C4CCCCC4)CC3)cc2)c1)C1CCC1 | -0.027 | -1.1% (inactive)
53 | COc1cccc(NC(=O)c2cc(S(=O)(=O)N3CCc4ccccc43)cn2C)c1 | -2.57 | -1.15% (inactive)
54 | Cc1ccc(N(Cc2ccccc2O)C(=O)c2ccccc2F)cc1 | 2.35 | -3.73% (inactive)

Row | Compound | DAPI nuclei signal change (viability), lower = more cytotoxic [%] | inhibition
55 | O=C(Nc1ccc2oc(-c3ccc4ccccc4c3)nc2c1)c1cccs1 | 21.1 | 33% (inactive)
56 | CCCn1c(N)c(C(=O)CSc2nnc(Cc3cccs3)n2C2CC2)c(=O)[nH]c1=O | -3.34 | 5.02% (inactive)
57 | COc1ccc(-c2sc3ccc(OC)cc3c2C#Cc2ccccn2)cc1 | 5.72 | 13.1% (inactive)
58 | Cc1cc(NC(=O)CSc2ncc(C(F)(F)F)cc2Cl)no1 | -5.5 | 0.466% (inactive)
59 | CCCNC(=O)C1(C)CCN(C(=O)c2ccc(F)cc2Cl)C1 (stereo not given) | 8.17 | 2.28% (inactive)
60 | CCN(CC)C(=O)C1=C(C)N(Cc2ccccc2)C(=O)C(CC(=O)NC(c2ccccc2)c2ccccc2)C1 (stereo not given) | -1.27 | 22.4% (inactive)
61 | COc1ccc(Cl)cc1NC(=O)CN(C)C(=O)c1cc(-c2cccs2)nn1-c1ccccc1 | 3.57 | 2.51% (inactive)
62 | Cc1cc(C)cc(NC(=O)NCc2ccccn2)c1 | 7.71 | -29.5% (inactive)
63 | COc1ccc(-c2csc(-c3cccs3)n2)cc1OC | -4.83 | -5.04% (inactive)
64 | CN(CCc1ccccc1)C(=O)c1cccc(NC(=O)Cc2ccc([N+](=O)[O-])cc2)c1 | -3.23 | -35% (inactive)
65 | O=C(NCCO)c1cccc(-c2cccc3nccn23)c1 | 4.67 | -6.44% (inactive)
66 | CC(C)C(=O)N1CCN(c2nc(-c3ccccc3)c3c(c2C#N)CC(C)(C)OC3)CC1 | 5.61 | 6.61% (inactive)
67 | CCOCCC(=O)Nc1ccc2c(c1)c(=O)n(C)n2-c1ccc2ccccc2c1 | -27.1 | 52.9% (active)
68 | COc1ccc(-c2cc(NC=O)c3ncc(-c4cc(OC)c(OC)c(OC)c4)n3c2)c(OC)c1 | -24.8 | 52.6% (active)
69 | CCc1nc2ccc(C(=O)Nc3cccc(OC)c3)cn2c1N(CCC(C)C)CCN(C)C | 0.0295 | 33.9% (inactive)
70 | Cc1ccc(Sc2cc(N3CCOCC3)nc(-c3ccccc3)n2)cc1 | -0.706 | 55.1% (active)
71 | O=C(Nc1ccc(C(=O)N2CCCCC2)cc1)c1cccc([N+](=O)[O-])c1 | 5.03 | 3.82% (inactive)
72 | CCC(=O)N1CCN(c2ccccc2NC(=O)COc2cccc(C)c2C)CC1 | -0.0457 | -24.8% (inactive)
73 | Cc1nn(C)cc1/C=N/NC(=O)c1sc2ccccc2c1Cl | 6.2 | -14.7% (inactive)
74 | O=C(CSc1c2c(nc3ccc(Cl)cc13)CCCC2)NCc1ccco1 | 13.7 | 2.61% (inactive)
75 | CN(C)S(=O)(=O)c1cccc(NC(=S)NCc2ccc3c(c2)OCO3)c1 | 8.91 | -12.9% (inactive)
76 | COc1ccc(NC(=O)CSc2nnc(C3CC3)n2C)cc1S(=O)(=O)N1CCCCC1 | 9.15 | -10.9% (inactive)
77 | O=C(NCc1nnnn1-c1ccc(Cl)cc1)c1ccc2c(c1)OCO2 | 1.1 | -6.02% (inactive)
78 | CCOC(=O)/C=c1\s/c(=C\c2ccc(C#N)cc2)c(=O)n1CC(=O)Nc1cccc(C)c1C | -32.2 | 50.4% (active)
79 | Cc1ccc(OCCNC(=O)c2cccc(S(=O)(=O)N3CCN(Cc4ccccc4)CC3)c2)cc1 | 3.36 | -7.75% (inactive)
80 | CCCCNc1c(-c2ccc(OC)c(Sc3ccc(OC)cc3)c2)nc2ccc(Cl)cn12 | 65.8 | 11.1% (inactive)
